Reference: PubChem BioAssay (NCI)
About 83,000 compounds went through this panel and 20% of them were active in at least one assay; those are over-represented in the sample as a whole.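 Step 1: grow cells in 96-well plates. Step 2: add test compound at a single concentration. Step 3: incubate 48 h. Step 4: record percent growth.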 Unmarked numbers belong to inactive results. Active and inactive are the calls of the source.

tested on: UACC-62 melanoma; assay: NCI-60 one-dose screen, 48 h (100 = growth as untreated, 0 = no growth, -100 = all killed); details: 10 µM unless noted
Method: Growth inhibition of the UACC-62 human tumor cell line is measured as a screen for anti-cancer activity. Cells are grown in 96 well plates and exposed to the test compound for 48 hours. Compounds are tested at a single concentration, which is 10^-5 M for most compounds. The reported endpoint is percent growth (GI% or GIPRCNT), where numbers from 0 - 100% represent growth inhibition, and numbers from -100% - 0 represent cell death. For example, a value of 40 represents 60% growth inhibition. A value of 0 means no net growth occurred over the course of the experiment. A value of -40 indicates 40% of cells at the beginning of the experiment died by the end of the experiment. A value of -100 means all cells are dead at the end of the experiment.
NCI-60 Human Tumor Cell Lines Screen was performed using the standard one-dose NCI protocol, which is described in more detail at https://dtp.cancer.gov/discovery_development/nci-60/default.htm.
Compounds with GIPRCNT values below 10 were considered active. Activity score was based on GIPRCNT using the following formula: […]
Score is 0 for GIPRCNT values of 100 or above, 50 for GIPRCNT values of 0, and 100 for GIPRCNT values of -100.

SMILES	growth
COc1cccc(-n2cc(-c3nc(Cl)c4ccccc4n3)nn2)c1	97.4%
CNC(=O)c1cc(Oc2ccc3c(c2)sc2nc(-c4ccc(Cl)cc4)cn23)ccn1	85.1%
Nc1nc(-c2ccccc2)cs1	107%
COC(=O)c1cc(-c2cccs2)c(C#N)c(N)c1C#N	99.3%
O=P([O-])(O)OP(=O)([O-])O.[NH-][C@H]1CCCC[C@@H]1[NH-].[OH-].[OH-].[Pt+4]	103%
CC(Br)C(O)c1cc2c(cc1Br)OCO2 (stereo not given)	98.9%
COc1cc(OC)c(C(=O)/C=C/c2cccc(C#N)c2)c(OC)c1	10.9%
CCOC(=O)/C=C\C(=O)NC(N)=O	99.3%
Cc1ccc(OCCn2c(C)nn(-c3ccc(Cl)cc3)c2=O)cc1	103%
Nc1c(C(=O)Nc2cccc(C(F)(F)F)c2)sc2nc3c(cc12)CCCCC3	12.8%
Cc1cc(Nc2nc(-c3ccc(F)cc3)nc3ccccc23)n[nH]1	40.8%
Cc1ccc2c(c1)ncn2-c1ncnc2c1CC(C)c1ccccc1N2C (stereo not given)	21.5%
Cc1sc2nc(CSc3nnc(-c4ccco4)o3)[nH]c(=O)c2c1C	108%
C=C1C(=O)O[C@H]2[C@H]1CC/C(Cn1cc(-c3ccsc3)nn1)=C\CC[C@@]1(C)O[C@@H]21	-55.7% (active)
CCCC1OC(c2ccc(C(C)C)cc2)OCC1CC (stereo not given)	102%
O=c1oc2c([nH]c3ccc4ccccc4c32)c2ccccc12	93.8%
COc1cc(/C=C/C(=O)c2ccc(NC(=O)CN3CCN(c4cc5c(cc4F)c(=O)c(C(=O)O)cn5C4CC4)CC3)cc2)cc(OC)c1OC	-23.5% (active)
NC(=O)c1cccc(N2Cc3ccccc3OC3=C2C(=O)c2c(O)ccc(O)c2C3=O)c1	-86.1% (active)
COc1ccc(/C=C/C(=O)c2cc(OC)c(OC)c(OC)c2)cc1OCc1cn(Cc2ccc(F)cc2)nn1	64.4%
CC(=O)Nc1ccc2c(c1)/C(=C\C=C/c1ccc([N+](C)(C)C)cc1)c1ccccc1-2	100%

SMILES	growth
O=C(Nc1ccc(I)cc1)c1cc([N+](=O)[O-])ccc1O	0.385% (active)
Cc1cc(NC(=O)COC(=O)c2sc3cc(F)ccc3c2Cl)no1	90.2%
Cc1ccc(C(=O)c2sc3nc4c(cc3c2N)CCCC4)c(C)c1	24.3%
NS(=O)(=O)c1ccc(CN2C(=O)c3cccc4cccc(c34)C2=O)cc1	97.1%
COc1ccc(/C=N/NC(=O)Cn2c(Cc3cccc4ccccc34)nc3ccccc32)cc1	87.7%
COc1cc(-c2csc(NC(=O)c3cc(C(F)(F)F)cc(C(F)(F)F)c3)n2)cc(OC)c1OC	3.9% (active)
COc1ccccc1CNCCCN1C(=O)c2ccc3c4c(ccc(c24)C1=O)C(=O)N(CCCNCCCCNCCCCN)C3=O	-75% (active)
Cc1sc(N=Nc2ccc(N(C)C)cc2)[n+]([O-])c1C	99.2%
CCN(CC)CCCC(C)N=c1cc(Nc2cc(=NC(C)CCCN(CC)CC)c3cc(OC)ccc3o2)oc2ccc(OC)cc12 (stereo not given)	-72.5% (active)
Cc1ccc2c(c1)C(C)Cc1c(ncnc1-n1cnc3ccccc31)N2C (stereo not given)	26%
COc1cc2oc(-c3cccc(NC(=O)Nc4ccc5c(c4)OCO5)c3)cc(=O)c2c(OC)c1OC	62.1%
CCC(=O)Oc1ccc2c(c1)CC[C@@H]1[C@@H]2CC[C@]2(C)C[C@H](OC(=O)CC)C[C@@H]12	49.1%
O=C(O)c1cn(C2CC2)c2cc(N3CCN(S(=O)(=O)c4ccc(Cl)c(Cl)c4)CC3)c(F)cc2c1=O	29.6%
Cc1cc(N/C=c2\sc3ncnn3c2=O)no1	94%
COc1cc(C2C=C(C)N=C3SC(C)=NN32)cc(OC)c1OC (stereo not given)	107%
C/C(=N\NC(=O)CC#N)c1cc2cc(Cl)ccc2o1	91%
CCCOC(=O)C1(O)CCCC1	105%
COc1cc(OC)c(C(=O)/C=C/c2ccc(C(F)(F)F)cc2)c(OC)c1	48.2%
CC1(C)OC2COC3(C(=O)O)OC(C)(C)OC3C2O1 (stereo not given)	97.7%
CC(=O)Nc1nc(C(=O)N2N=C(C)/C(=C/c3ccc(Cl)cc3)C2=O)cs1	111%
